Results from ChEMBL document CHEMBL3433997, “St. Jude Leishmania screening dataset” (2016).

Assays:
Format in all cases: functional
[1] = target: Solute carrier family 2, facilitated glucose transporter member 1 (Homo sapiens) (UniProt P11166); assay: ST_JUDE_LEISH: Cytotoxicity at 2uM final concentration against transgenic Leishmania Mexicana promastigotes LmGLUT1 that are glucose transport deficient and complemented with the human glucose transporter GLUT1. Activity is measured by DNA content using SYBR green in vitro
Solute carrier family 2, facilitated glucose transporter member 1 (Homo sapiens), sequence (P11166 whole entry): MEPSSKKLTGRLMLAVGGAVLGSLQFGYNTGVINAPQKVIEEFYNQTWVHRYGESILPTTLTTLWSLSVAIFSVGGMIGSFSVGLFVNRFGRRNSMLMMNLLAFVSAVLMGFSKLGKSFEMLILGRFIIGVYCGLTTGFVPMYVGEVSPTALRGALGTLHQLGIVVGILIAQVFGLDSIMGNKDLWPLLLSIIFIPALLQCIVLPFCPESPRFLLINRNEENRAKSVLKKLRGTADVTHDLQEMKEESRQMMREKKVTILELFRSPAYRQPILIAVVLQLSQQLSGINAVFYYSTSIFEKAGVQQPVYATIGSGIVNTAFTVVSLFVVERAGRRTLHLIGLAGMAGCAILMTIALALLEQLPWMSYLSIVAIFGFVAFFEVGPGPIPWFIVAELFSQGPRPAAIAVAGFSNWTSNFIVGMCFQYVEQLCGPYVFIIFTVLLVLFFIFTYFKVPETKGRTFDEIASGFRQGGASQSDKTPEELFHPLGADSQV

[2] = target: Hexose transporter 1 (Plasmodium falciparum) (UniProt O97467); assay: ST_JUDE_LEISH: Cytotoxicity at 2uM final concentration against transgenic Leishmania Mexicana promastigotes LmPfHT that are glucose transport deficient and complemented with the Plasmodium falciparum hexose transporter. Activity is measured by DNA content using SYBR green in vitro
[3] = target: Glucose transporter (Leishmania mexicana) (UniProt O61059); assay: ST_JUDE_LEISH: Cytotoxicity at 2uM final concentration against transgenic Leishmania Mexicana promastigotes LmGT2 that are glucose transport deficient and complemented with the L. Mexicana glucose transporter 2. Activity is measured by DNA content using SYBR green in vitro

| SMILES | inhibition [1] | inhibition [2] | inhibition [3] |
| --- | --- | --- | --- |
| Cc1ccc(F)cc1-c1cc(N2CCCN(C(=O)c3ccc(Br)o3)CC2)ncn1 | 0.81% | 0.93% | -0.08% |
| Cc1cc(NC(=O)c2ccc(-c3ccccc3)cc2)no1 | 4.35% | 3.79% | 4.2% |
| CCCCCCCN(Cc1ccc(OC(C)(C)C(=O)OCC)cc1)C(=O)Nc1ccccc1OCC | -0.85% | -1.76% | -2.13% |
| CN(C)C1CCN(CC#Cc2cc3ncnc(Nc4ccc(OCc5cccc(F)c5)c(Cl)c4)c3s2)CC1 | 1.79% | 0.49% | 2.9% |
| CCCCNCc1ccc(-c2nc(CN(CCCn3ccnc3)C(=O)NC3CC3c3ccccc3)cs2)cc1 (stereo not drawn) | 3.77% | 3.79% | 4.29% |
| CCc1ccc(C2CCN(CCCCNC(=O)c3ccc(-c4ccc(Cl)cc4)cc3)CC2)c(O)c1 | 0.23% | 2.44% | 2.8% |
| CCOc1ccc(Br)cc1/C=C/C(=O)Nc1ccc(C2CCN(C)CC2)cc1 | 9.52% | 7.2% | 5.47% |
| CCCCCCCC1=NN2C(=N)C(=Cc3cc(Br)c(OCc4ccc(F)cc4)c(OCC)c3)C(=O)N=C2S1 | 3.23% | 3.17% | 2.47% |
| O=c1cc(NCCCNCc2[nH]c3cc(Cl)cc(Cl)c3c2Cn2cccn2)[nH]c2ccccc12 | 0.47% | -1.31% | 1.93% |
| Cc1[nH]c(C)c(-c2ccc(CCc3ccc(F)cc3F)cc2)c(=O)c1Cl | 0.89% | 1.94% | -0.68% |
| CN(C)c1ccc(Br)c(Br)c1 | 3.2% | 4.63% | -1.28% |
| CCN(CC)CCN(CCCc1ccc(-c2ccc(C(F)(F)F)cc2)cc1)C(=O)Cn1c(CCc2cccc(F)c2F)nc(=O)c2c1CCC2 | -2.04% | -0.48% | 6.62% |
| CN(C(=O)/C=C/c1cc(C(F)(F)F)ccc1F)C1CCN(CCCCCNC(=O)/C=C/c2ccc(Cl)c(Cl)c2)C1 (stereo not drawn) | 0.02% | 1.48% | 1.37% |
| CN(C)CCN(C)Cc1cccc(-c2ccc3c(Nc4ccc(F)cc4Cl)ccnc3c2)c1 | 1.88% | 4.55% | 12.7% |
| OC(CNCCCCCCNCC(O)c1ccc(Cl)c(Cl)c1)c1ccc(Cl)c(Cl)c1 (stereo not drawn) | 3.81% | 4.69% | 3.55% |
| Cc1ccc(-n2nc(-c3ccccc3)c3cc(C(=O)NCCN)sc32)cc1 | -2.29% | -1.78% | -6.61% |
| C=CCn1c(=N)c(C(=O)NC2CCCCC2)cc2c(=O)n3cccc(C)c3nc21 | 11.3% | 15.2% | 4.5% |
| CC(C)(C)c1ccc(CNC(=O)c2ccc(CNC3CCC(N)CC3)s2)cc1 (stereo not drawn) | -0.19% | 0.91% | 0.31% |

| SMILES | inhibition [1] | inhibition [2] | inhibition [3] |
| --- | --- | --- | --- |
| Cc1cccc2nc(-c3cccc(-c4ccc(NC(=O)Nc5ccc6c(c5)OCO6)cc4)c3)[nH]c12 | 1.72% | 0.05% | 2.58% |
| CC(=O)Nc1nc(N)c2c(ccc3c2ccn3CC(C)C)n1 | -2.54% | -0.46% | -0.95% |
| Cc1cc2nc(-c3cc(-c4cccc(NS(C)(=O)=O)c4)cnc3N)[nH]c2cc1C | 1.13% | 0.27% | 0.05% |
| COCCNCc1cccc(-c2ccc3c(Nc4cc(O)c(Cl)cc4F)ccnc3c2)c1 | 2.97% | 3.2% | 2.93% |
| O=C(Nc1ccc(-c2ccccc2)cc1)Nc1cccc(Cn2nc(Cl)c(N3CCCNCC3)cc2=O)c1 | 3.71% | 0.49% | 0.24% |
| Cc1ccccc1/N=C1\NC(=S)N(c2cccc(C(F)(F)F)c2)C12CCC(C(C)(C)C)CC2 (stereo not drawn) | 2.78% | 2.68% | 2.58% |
| CCc1cc(OC)c(C(=O)NC2CCN(C[C@H](O)c3ccnc4ccc(OC)cc34)CC2)cc1Br | 1.58% | -0.43% | -0.3% |
| O=C(Nc1ccc(Cl)cc1F)NC1CCN(CCCCCNC(=O)C2CC2c2ccc(Cl)c(Cl)c2)CC1 (stereo not drawn) | 1.08% | 0.8% | 3.62% |
| COc1ccc(Nc2nccc(N3CCC(NC(=O)c4cccc(NC(C)=O)c4)C3)n2)cc1 (stereo not drawn) | 0.39% | 0.61% | 1.86% |
| Cc1nc(C)c(-c2ccc(Oc3ccc(Cl)c(Cl)c3)cc2)c(O)c1Br | 0.19% | 0.11% | 0.06% |
| Cc1cc(N[C@@H](Cc2ccccc2)C(=O)NCCc2ccccc2)nc(NCc2ccccc2C)n1 | 2.31% | 2.04% | -0.14% |
| O=C(NCCCNc1ccc2ccccc2n1)c1cc2c(Cl)cc(Cl)cc2[nH]1 | 0.34% | -0.36% | 2.17% |
| N#Cc1ccc(-c2ccc(C(=O)NCCCCN3CCC(c4ccc5c(c4OCc4ccccn4)CCCC5)CC3)cc2)cc1 | -0.71% | 1.73% | 0.17% |
| CC(C)COc1ccc(Cl)cc1Cc1nc(-c2nc3ccc(CN(C)C)cc3[nH]2)co1 | 4.88% | 4.73% | 4.57% |
| N#CCCN1CCN(Cc2cccc(-c3ccc(-c4nc5ccccc5[nH]4)s3)c2)CC1 | -1.29% | -2.37% | -0.4% |
| Cc1cccc2[nH]c(-c3cc(-c4cn[nH]c4)cnc3N)nc12 | 2.56% | 2.36% | 2.33% |
| O=c1nc(NCCCCCN2CCC(c3c[nH]c4ccccc34)CC2)[nH]cc1Cc1ccc(Cl)c(Cl)c1 | 2.65% | 2.12% | 2.08% |
| Nc1ccc(-c2nc3cc(Oc4ccc5[nH]c(-c6ccc(N)cc6)nc5c4)ccc3[nH]2)cc1 | -3.07% | 0.6% | -0.55% |
